Many of the other results were omitted from the sample, so hits are more common in it than they were.
SF-1 inh: SF-1 (human) inhibition | inhibition, % at 10 µM | AID 525 | CHO-K1 Gal4-SF-1 LBD luciferase reporter | hit rate 0.55% among 65,000;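 active = inhibition above the mean inhibition of all tested compounds plus 3 SD, cut at about 48% in these data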
Target sequence (Q13285 whole entry, looked up, the tested form may be a part): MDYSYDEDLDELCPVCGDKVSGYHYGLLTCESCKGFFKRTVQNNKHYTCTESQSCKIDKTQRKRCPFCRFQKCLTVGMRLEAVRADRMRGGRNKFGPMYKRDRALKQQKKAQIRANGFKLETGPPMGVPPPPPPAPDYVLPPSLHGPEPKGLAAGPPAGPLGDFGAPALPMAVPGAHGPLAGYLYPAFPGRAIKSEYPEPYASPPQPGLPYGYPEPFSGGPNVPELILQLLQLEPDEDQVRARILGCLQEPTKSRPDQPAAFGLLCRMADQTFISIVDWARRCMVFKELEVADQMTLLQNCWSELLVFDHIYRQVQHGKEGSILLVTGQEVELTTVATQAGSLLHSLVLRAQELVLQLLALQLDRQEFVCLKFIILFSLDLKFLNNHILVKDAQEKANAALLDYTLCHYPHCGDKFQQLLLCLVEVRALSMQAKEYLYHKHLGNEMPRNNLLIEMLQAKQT
Hits are given with their value.

For Cc1nc2sc(C(c3ccco3)N3CCC(Cc4ccccc4)CC3)c(O)n2n1 (stereo not given) the results were SF-1 inh inactive.
For CCOC(=O)CSC(CC)C(=O)Nc1nnc(CC)s1 (stereo not given) the results were SF-1 inh inactive.
Screening Cc1cc(C(=O)Nc2sc3c(c2C#N)CCCC3)no1 returned SF-1 inh inactive.
`CCN1CCN(c2ncc(C(=O)N3CCCc4ccccc43)c3ccccc23)CC1` gave SF-1 inh inactive.
`COC(=O)C1=C(CSc2nnnn2C)NC(=O)NC1c1cc(C)ccc1C` (stereo not given) gave SF-1 inh inactive.
For c1ccc(-n2ncc3c(N4CCCCC4)ncnc32)cc1 the results were SF-1 inh 68.7.
Screening CC(=O)N1CCN(c2ccc(Oc3nnnn3-c3ccccc3)cc2)CC1 returned SF-1 inh inactive.
For COC(=O)c1ccc(C(=O)OC)c(NC(=O)CSc2nnc(-c3ccccc3Cl)o2)c1 the results were SF-1 inh inactive.
For Cc1ccc(N=Cc2ccc[nH]2)c(O)c1 the results were SF-1 inh inactive.
`CCC(CC)c1nc(NCCC(=O)O)c2ccccc2n1` gave SF-1 inh inactive.
For CCCCCOC(=O)c1[nH]c2c(c1C)C(=O)CC(c1ccco1)C2 (stereo not given) the results were SF-1 inh 57.4.
Screening CC(=O)NC1(C(F)(F)F)NC(=O)N(CC(C)C)C1=O (stereo not given) returned SF-1 inh inactive.
For c1ccc2nc(-c3nc4ccccc4o3)ccc2c1 the results were SF-1 inh 63.8.
CCOC(=O)c1sc(-c2ccc(OC)cc2)cc1N was read as SF-1 inh inactive.
For COc1ccc(CCNC(=O)CN2CCCc3ccccc32)cc1OC the results were SF-1 inh inactive.
For Cc1ccnc(SCC(=O)Nc2sc3c(c2C#N)CCCC3)n1 the results were SF-1 inh 76.
For c1ccc(-c2cccc(-c3ccccn3)n2)nc1 the results were SF-1 inh 87.1.
`Cn1c(C(=O)NCc2cccs2)cc2oc3ccccc3c21` gave SF-1 inh inactive.
Screening CC1(C)C2CCC1(C)C(OC(=O)CSc1nc(N)cc(=O)[nH]1)C2 (stereo not given) returned SF-1 inh inactive.
Screening COc1ccc(CNc2ccc3c(c2)nc(C)n3C)cc1 returned SF-1 inh inactive.
For Cc1c(C(=O)N2CCOCC2)sc2nc(-c3ccccc3)cn12 the results were SF-1 inh inactive.
Screening Cc1ccc(NC(=O)c2ocnc2C)cc1Cl returned SF-1 inh inactive.
Screening Cc1ccc2cc(CN(C(=O)c3ccncc3)C(C)C)c(=O)[nH]c2c1 returned SF-1 inh inactive.
For CCSc1nnc(NC(=O)c2nn(C(C)C)c(=O)c3ccccc23)s1 the results were SF-1 inh inactive.
Screening COc1ccc(OC)c(-c2cc(C(=O)NCc3ccco3)no2)c1 returned SF-1 inh inactive.
CCc1nc(NCc2ccccn2)c2oc3ccccc3c2n1 was read as SF-1 inh inactive.
Screening CC(=O)c1ccc(N2CCN(C(=O)c3cc4c(=O)n(C)c5ccccc5c4n3C)CC2)cc1 returned SF-1 inh inactive.
Screening CCOc1ccc(C(C)=O)cc1CSc1nnc(-c2cccs2)n1CC1CCCO1 (stereo not given) returned SF-1 inh inactive.
Screening CCOc1ccc(S(=O)(=O)Nc2ccccc2C(=O)NCC2CCCO2)cc1 (stereo not given) returned SF-1 inh inactive.
Cc1occc1C(=O)N1CCN(c2ccc(Cl)c(Cl)c2)CC1 was read as SF-1 inh 55.8.
`COC(=O)c1ccc(C(=O)OC)c(NS(C)(=O)=O)c1` gave SF-1 inh inactive.
CC1CC(C)CN(c2ncnc3c2cnn3-c2ccc(Cl)cc2)C1 (stereo not given) was read as SF-1 inh inactive.
Screening CCc1ccc2oc(-c3cc(N)ccc3Cl)nc2c1 returned SF-1 inh inactive.
OCC1(C2=NOC(O)(C(F)(F)F)C2)CCCCC1 (stereo not given) was read as SF-1 inh inactive.
CCC(C)OC(=O)c1[nH]c2c(c1C)C(=O)CC(c1ccc(N(C)C)cc1)C2 (stereo not given) was read as SF-1 inh inactive.
`O=C(Nc1ccc2c(c1)OCO2)c1c(Cl)nc2sccn12` gave SF-1 inh inactive.
COc1ccc(N=c2scc(-c3ccc(S(=O)(=O)N4CCOCC4)cc3)n2CCCO)cc1 was read as SF-1 inh 64.5.
Cc1cc(C)n(-c2ccc3cccc(NS(C)(=O)=O)c3n2)n1 was read as SF-1 inh 79.
CCOC(=O)c1c(NC(=O)CSc2nc(C)cc(C)c2C#N)sc(C(C)=O)c1C was read as SF-1 inh inactive.
Screening c1ccc(-c2cn3c4c(sc3n2)CCCC4)cc1 returned SF-1 inh 73.0.
Screening COc1ccccc1N(CC(=O)NC1CCCC1)C(=O)c1csnn1 returned SF-1 inh inactive.
For CCOc1ccc(-c2nc(CSCC(=O)NCCN3CCOCC3)c(C)o2)cc1 the results were SF-1 inh 65.
For Cc1c(C(=O)NCc2ccco2)sc2nc(-c3ccccc3)cn12 the results were SF-1 inh inactive.
`Cc1cc(Nc2ccccc2)n(-c2ccccc2)n1` gave SF-1 inh inactive.
`Cc1cc(C)nc(Nc2nc(=O)c3ccccc3s2)n1` gave SF-1 inh inactive.
O=C(Nc1ccc2c(c1)OCO2)c1cnn2cccnc12 was read as SF-1 inh inactive.
Cc1ccc(-n2ncc3c(N4CCCC4)ncnc32)c(C)c1 was read as SF-1 inh inactive.

Screening data: PubChem BioAssay, The Scripps Research Institute Molecular Screening Center
